Several values for one entry are separate records, joined by “and”; a condition that tells them apart may be missing. Identical values can stand only once. This is part of a sample that, as a whole, favours compounds with a hit. Of some 79,000 tested, about 15% had one in any assay. A structure can be active in one record and inactive in another. Activity calls are given as the source filed them. No stated cut-off is given here; in the data, active means growth inhibition above about 70%; inactive means the rest.
Assays:
[1] = NCI Yeast Anticancer Drug Screen. Data for the rad50 strain (AID 155);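 further: 0% = growth of vehicle-only cultures of the same strain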; conditions: S. cerevisiae rad50 strain growth inhibition; at 50.0 µM; stronger effect = higher value
Outline: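 DNA repair mutant yeast, compound exposure, growth read-out; inhibition is taken relative to vehicle.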

[2] = NCI Yeast Anticancer Drug Screen. Data for the mec2-1 strain (AID 157); conditions: S. cerevisiae mec2-1 strain, at 50.0 µM, stronger effect = higher value
Outline: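 Cells of the genetically defined mec2-1 yeast strain are incubated with test compound. Inhibition of growth is calculated against vehicle-treated controls.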

[3] = NCI Yeast Anticancer Drug Screen. Data for the sgs1 mgt1 strain (AID 161);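 further: 0% = growth of cultures given vehicle only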; conditions: S. cerevisiae sgs1 mgt1 strain, at 50.0 µM, stronger effect = higher value
Outline: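 Inhibition of yeast growth, normalised to vehicle-treated controls, is reported for a strain bearing genetic alterations in DNA damage repair.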

[4] = NCI Yeast Anticancer Drug Screen. Data for the cln2 rad14 strain (AID 165);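 further: 0% = growth equal to vehicle treated cultures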; conditions: S. cerevisiae cln2 rad14 strain, at 50.0 µM, stronger effect = higher value
Outline: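 The screen exposed genetically defined yeast (cln2 rad14) to test compounds and scored growth inhibition relative to vehicle-treated controls.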

[5] = NCI Yeast Anticancer Drug Screen. Data for the bub3 strain (AID 167); conditions: S. cerevisiae bub3 mutant strain, at 50.0 µM, stronger effect = higher value
Outline: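 In this screen, a yeast mutant lacking normal mitotic checkpoint function is challenged with compound. Relative growth versus vehicle gives the inhibition value.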

[6] = NCI Yeast Anticancer Drug Screen. Data for the mlh1 rad18 strain (AID 175); conditions: S. cerevisiae mlh1 rad18 strain growth inhibition; at 50.0 µM; stronger effect = higher value
Outline: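 Compound-treated yeast growth, normalised to vehicle controls. Strain bears defined DNA repair mutations.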

Measured: growth inhibition

Cc1ccc(Cl)c([N+](=O)[O-])c1
inactive: [1] -23.7% | [2] -52.5% | [3] -30.4% | [4] -3.25% | [5] -20.1% | [6] -9.75%

c1cc2c(cc1C1OCC3C(c4ccc5c(c4)OCO5)OCC13)OCO2 (stereo not drawn)
81.5% (active) and 54.3% (inactive): [5]
82.5% (active) and 57.4% (inactive): [3]
inactive: [4] 44.4% and 34.4% | [6] 67% and 31.7%
75.1% (active) and 30.8% (inactive): [1]
74.6% (active) and -0.05% (inactive): [2]

CS(=O)(=O)CS(=O)(=O)OCCF
inactive: [1] 5% | [2] -12.4% | [3] -10.6% | [4] -9.55% | [5] -29% | [6] -33.2%

Clc1ccc(N=P(c2ccccc2)(c2ccccc2)c2ccccc2)cc1.[Cl][Co][Cl]
inactive: [1] 49% | [2] 11.1% | [3] 44.5% | [4] 18.1% | [5] 22.1% | [6] 14.6%

O=C(CC(=O)C(F)(F)C(F)(F)C(F)(F)F)c1ccco1.[Fe]
inactive: [1] 25.3% | [2] 24.7% | [3] 23.6% | [4] 13.6% | [5] 15.7% | [6] 17.9%

Nc1cc(S(=O)(=O)F)ccc1Cl
inactive: [1] 26.3% | [2] 6.1% | [3] 20.1% | [4] 35.5% | [5] 22.9% | [6] 23.6%

CCN(CCCl)c1ccc(NC(=O)c2cc(C(=O)NCCN(C)C)cc(C(=O)Nc3ccc(N(CC)CCCl)cc3)c2)cc1
inactive: [1] 35% | [2] -23.9% | [3] -15.8% | [4] 2.95% | [5] -1.4% | [6] 12.5%

CCOC(OCC)c1ccccc1
inactive: [1] 7.95% | [2] -5% | [3] -4.95% | [4] -11.9% | [5] 6.6% | [6] 14.2%

CC(C)CC(=O)[O-].N.N.N.N.N.[Co+3].[O-][Cl+3]([O-])([O-])[O-]
inactive: [1] -4.85% | [2] 23.4% | [3] -19.6% | [4] 21.8% | [5] -10.1% | [6] -19.1%

[Cl][Pd]([Cl])([Cl])[Cl].[NH-]CC[NH-].[NH-]CC[NH-].[Pd+2]
inactive: [1] 28.7% | [2] 16.9% | [3] 32% | [4] -3.5% | [5] 26.4% | [6] 54.7%

NC(N)=N/N=C/c1c[nH]c2ccccc12
inactive: [1] -5.4% | [2] -14.2% | [3] -18% | [4] 4.8% | [5] -10.1% | [6] -25.1%

C/C(=N\NC(N)=O)C(CN(C)C)C(c1ccccc1)c1c(O)c2ccccc2oc1=O (stereo not drawn)
inactive: [1] 15.8% | [2] 21.1% | [3] 15.6% | [4] 5% | [5] 9.7% | [6] 8%

Cc1ccc2n[se]nc2c1
inactive: [1] 11.6% | [2] -15.4% | [3] -16.8% | [4] -0.3% | [5] -15.1% | [6] -8.15%

CC(Cl)C(=O)OC(C)C(=O)O (stereo not drawn)
inactive: [1] 12.1% | [2] 17.1% | [3] 12.5% | [4] 8% | [5] -2.7% | [6] 3.4%

OC(COc1cccc2ccccc12)CN(CCCl)CCCl (stereo not drawn)
inactive: [1] 6.85% | [2] -12.5% | [3] -5.6% | [4] 4.05% | [5] 8.55% | [6] -30.1%

CC1(C)COP(=O)(c2ccccc2)N1 (stereo not drawn)
inactive: [1] -14.1% | [2] -21.4% | [3] -7.4% | [4] -24.4% | [5] -1.5% | [6] -3.1%

O=[N+]([O-])c1ncccc1NCCN1CCCC1
inactive: [1] -2.2% | [2] -0.5% | [3] -15.8% | [4] -29.3% | [5] 7.05% | [6] 4.7%

[CH3][Sn]([CH3])([CH3])[O]C(=O)CNC(=O)c1ccccc1
inactive: [1] -8.55% | [2] -4.1% | [3] -2.3% | [4] 27.9% | [5] 4.25% | [6] -0.3%

O=[N+]([O-])c1cccc(/C=C/C=C/c2ccc(Cl)c(S(=O)(=O)F)c2)c1
inactive: [1] 7.95% | [2] 14.4% | [3] -39.5% | [4] 6.5% | [5] 9.05% | [6] -7.1%

CC(C)CCC[C@@H](C)[C@H]1CC[C@H]2[C@@H]3CC[C@H]4C[C@H]5N[C@H]5C[C@]4(C)[C@H]3CC[C@]12C
inactive: [1] 10.6% | [2] -21.8% | [3] 5.2% | [4] -3.55% | [5] -9.6% | [6] 0.1%

CN1C2CCCC1CC(=O)C2
inactive: [1] -10.3% | [2] -3.55% | [3] -19.4% | [4] -22.4% | [5] -3.55% | [6] -10.8%

CC1(C)CN=C(Nc2ccc(F)cc2)S1
inactive: [1] 2.55% | [2] 0.6% | [3] -17.9% | [4] 19.3% | [5] -17.1% | [6] -21.8%

COc1cc2c3cc1Oc1c(OC)c(OC)cc4c1C(Cc1ccc(cc1)Oc1cc(ccc1O)CC3N(C)CC2)N(C)CC4 (stereo not drawn)
inactive: [1] -18.4% and 5.95% | [2] -30.8% and -27.1% | [3] -9.65% and -29.5% | [4] 12.7% and -14.9% | [5] -0.55% and -12.1% | [6] -10.6% and -41%
